According to PubChem BioAssay (EPA / NIEHS):
Some structures have more than one record in an assay (separate samples or runs), and their calls can disagree. Active and inactive are the calls of the source. The calls were made as follows: active = hit-call score of the fitted dose curve at least 0.9, where 1 is the maximum; inactive = score below 0.9.

What follows are molecules tested against Nuclear respiratory factor 1 (Homo sapiens) (UniProt Q16656) (assay: ATG_NRF1_CIS: Attagene CIS-FACTORIAL HepG2 Assay for human Nuclear Respiratory Factor 1 (NRF1) Orphan Gene (AID 2282987)). Conditions: HepG2 NRF1 cis-element reporter, Attagene multiplex; actives raise or lower the signal.
Experimental: ATG_CIS is a cell-based, multiplexed-readout assay that uses HepG2, a human liver cell line, with measurements taken at 24 hours after chemical dosing in a 24-well plate.ATG_NRF1_CIS is one of 52 assay component(s) measured or calculated from the ATG_CIS assay. It is designed to make measurements of mRNA induction, a form of inducible reporter, as detected with fluorescence intensity signals by Reverse transcription polymerase chain reaction (RT-PCR) and Capillary electrophoresis technology.Data from the assay component ATG_NRF1_CIS was analyzed into 1 assay endpoint. This assay endpoint, ATG_NRF1_CIS, was analyzed with bidirectional fitting relative to DMSO as the negative control and baseline of activity. Using a type of inducible reporter, measures of mRNA for gain or loss-of-signal activity can be used to understand the reporter gene at the transcription factor-level as they relate to the gene NRF1. Furthermore, this assay endpoint can be referred to as a primary readout, because this assay has produced multiple assay endpoints where this one serves a reporter gene function. To generalize the intended target to other relatable targets, this assay endpoint is annotated to the dna binding intended target family, where the subfamily is nuclear respiratory factors.
Human liver HepG2 cells are transiently transfected with multiple reporter transcription units (MRTUs) in 6-well plates using FuGene 6 reagent (Roche; 3 ml FuGene/1 mg DNA). The MRTU constructs are regulated by a cis-regulating element (promoter). […] A major difference between the CIS and TRANS system is that in CIS activities of endogenous TFs are measured, whereas the TRANS assay evaluates changes in activities of exogenous, chimeric NR-Gal4 proteins. […] At the end of 24 hour incubation, total RNA was isolated using TriZol reagent (Invitrogen). The isolated RNA is then reverse-transcribed using oligo(dT) primer and Mo-MLV reverse transcriptase (Invitrogen) with DNAse I (Ambion) treatment for 30 min. The one-tenth of the produced cDNA was amplified by PCR using Taq DNA polymerase (Invitrogen) and two reporter sequence-specific primers. The PCR products were fluorescently labeled by primer extension with 6-arboxyfluorescein (6-FAM) 5'-labeled reporter sequence-specific primer (2 min at 95 C, 20 s at 68 C and 10 min at 72 C) and these products were digested with 5U of HpaI (New England Biolabs) for 2h at 37 C. The fragments were purified using Qiaquick PCR columns (Qiagen), analyzed on an ABI 3130xL genetic analyzer (Applied Biosystems) with peak positions identified by using a set of X-rhodamine (ROX)-labeled MapMarker1000 molecular weight standards (BioVentures). The raw capillary electrophoresis data was processed using Attagraph software (Attagene).

Chain of Nuclear respiratory factor 1 (Homo sapiens) (Q16656 whole entry, looked up): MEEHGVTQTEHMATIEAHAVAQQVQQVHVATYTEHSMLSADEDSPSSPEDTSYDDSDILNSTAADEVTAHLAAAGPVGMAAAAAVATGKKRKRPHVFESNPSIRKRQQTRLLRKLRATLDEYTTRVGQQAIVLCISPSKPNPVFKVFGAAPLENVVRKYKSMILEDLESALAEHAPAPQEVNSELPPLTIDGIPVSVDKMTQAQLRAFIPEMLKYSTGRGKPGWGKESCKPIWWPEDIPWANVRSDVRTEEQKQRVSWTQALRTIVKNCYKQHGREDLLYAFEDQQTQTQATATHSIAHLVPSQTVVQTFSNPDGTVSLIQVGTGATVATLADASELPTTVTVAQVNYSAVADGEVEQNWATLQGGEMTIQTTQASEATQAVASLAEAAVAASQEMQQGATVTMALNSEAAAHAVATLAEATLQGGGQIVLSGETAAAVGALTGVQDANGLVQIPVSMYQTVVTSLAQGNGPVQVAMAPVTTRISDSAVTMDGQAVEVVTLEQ

outcome, inactive:
COc1ccc2cc(S(=O)(=O)N[C@H](CC(=O)N[C@H](Cc3ccc(CN4[C@H](C)CCC[C@@H]4C)cc3)C(=O)N(C)C(C)C)c3ccc4c(c3)OCO4)ccc2c1
Cc1cn([C@H]2C[C@H](N=[N+]=[N-])[C@@H](CO)O2)c(=O)[nH]c1=O
CCCOC(=O)c1cc(O)c(O)c(O)c1
CCCCOC(=O)c1ccc(O)cc1
OCCO
O=c1[nH]sc2ccccc12
CN(C)c1ccc(C(=C2C=CC(=[N+](C)C)C=C2)c2ccc(N(C)C)cc2)cc1
CC(C)(O)c1ccc(CNC(=O)c2cccnc2Oc2ccc3nonc3c2)cc1
O=C(OCCCCCCOC(=O)c1ccccc1)c1ccccc1
Clc1ccccc1C(c1ccccc1)(c1ccccc1)n1ccnc1
CC(C)(c1cc(Br)c(O)c(Br)c1)c1cc(Br)c(O)c(Br)c1
Cc1ccc2oc(CN(Cc3ccccc3)C(=O)Nc3c(F)cc(F)cc3F)c(-c3ccc(Cl)cc3)c2c1
Cc1cc2c(cc1C(F)(F)F)N(C(=O)Nc1ccc(Oc3cccnc3C)nc1)CC2
CN1C(=O)N(c2ccccc2Br)Cc2cnc(Nc3ccc4c(c3)OCC(CO)O4)nc21 (stereo not given)
COc1cccc([C@H](O)C2CCN(CCc3ccc(F)cc3)CC2)c1OC
Cc1occc1C(=O)Nc1ccc(C(=O)N2CCC(F)(F)/C(=C\C(=O)N3CCC(N4CCCCC4)CC3)c3ccccc32)cc1
O=CCCCC=O
O=C(O)c1ccccc1C(=O)OCc1ccccc1
COCC(C)OCC(C)OCC(C)O (stereo not given)
CN(C[C@@H](CC[N+]12CCC(C3CCCCC3)(CC1)CC2)c1ccc(Cl)c(Cl)c1)C(=O)c1cc(C(F)(F)F)cc(C(F)(F)F)c1
CC(C)(C)c1csc(-c2cc3cc(OCc4ccccc4CC(=O)O)ccc3o2)n1
O=C1CCC(C2CCCCC2)CC1
Cc1oc2c(NC(=O)c3c(Cl)cccc3Cl)cccc2c1C(C)(C)O
CCCCCCCCOC(=O)c1cc(O)c(O)c(O)c1
OC12N=C(c3ccccc3)SC1Cc1cc(Cl)ccc12 (stereo not given)
Cc1ncc(CO)c(CO)c1O
Oc1ccccc1
O=c1ccc2ccccc2o1
C[C@]12CC[C@@H]3c4ccc(O)cc4CC[C@H]3[C@@H]1CC[C@H]2O
CC/C(=C(/CC)c1ccc(O)cc1)c1ccc(O)cc1
Clc1cc(Cl)c2c(c1)N=C1CCCCCN1C2
c1ccc2ccccc2c1
CO[C@H]1/C=C/O[C@@]2(C)Oc3c(C)c(O)c4c(O)c(c(/C=N/N5CCN(C)CC5)c(O)c4c3C2=O)NC(=O)/C(C)=C\C=C\[C@H](C)[C@H](O)[C@@H](C)[C@@H](O)[C@@H](C)[C@H](OC(C)=O)[C@@H]1C
O=C1O[C@H]([C@@H](O)CO)C(O)=C1O
Cc1cccc2ccccc12
Cc1c2ccccc2c(C)c2c1ccc1ccccc12

AC50, active:
CCCCOC(=O)c1ccc(O)cc1 100 µM
CC(C)(c1cc(Br)c(O)c(Br)c1)c1cc(Br)c(O)c(Br)c1 53.3 µM
CCN(Cc1cccnc1)C(=O)c1cccc(Cl)c1[C@]1(C)C(=O)N(Cc2ccc(OC)cc2OC)c2ccc(Cl)cc21 9.65 µM
c1ccc2ccccc2c1 100 µM
